Among all 390,000 compounds or so, about 4,000 (1%) were called active. A call without a number means that no potency is given here. Another 7% or so got no clear call; they are omitted. Calls come from the whole dose curve; as a rule, active = well fitted inhibition curve with a large enough effect; inconclusive = small, poorly fitted or top-dose-only effect, or another doubt; inactive = no such curve, though single readings can be large or run the other way. The sample as a whole holds a higher share of actives than the screen did.
The compounds below were run against DNA polymerase iota (Homo sapiens) (UniProt Q9UNA4) (assay: qHTS for Inhibitors of Polymerase Iota). Settings: Pol iota fluorescent replication assay, 10 min; series mostly up to 115 µM.
Sequence of DNA polymerase iota (Homo sapiens) (Q9UNA4 whole entry, looked up): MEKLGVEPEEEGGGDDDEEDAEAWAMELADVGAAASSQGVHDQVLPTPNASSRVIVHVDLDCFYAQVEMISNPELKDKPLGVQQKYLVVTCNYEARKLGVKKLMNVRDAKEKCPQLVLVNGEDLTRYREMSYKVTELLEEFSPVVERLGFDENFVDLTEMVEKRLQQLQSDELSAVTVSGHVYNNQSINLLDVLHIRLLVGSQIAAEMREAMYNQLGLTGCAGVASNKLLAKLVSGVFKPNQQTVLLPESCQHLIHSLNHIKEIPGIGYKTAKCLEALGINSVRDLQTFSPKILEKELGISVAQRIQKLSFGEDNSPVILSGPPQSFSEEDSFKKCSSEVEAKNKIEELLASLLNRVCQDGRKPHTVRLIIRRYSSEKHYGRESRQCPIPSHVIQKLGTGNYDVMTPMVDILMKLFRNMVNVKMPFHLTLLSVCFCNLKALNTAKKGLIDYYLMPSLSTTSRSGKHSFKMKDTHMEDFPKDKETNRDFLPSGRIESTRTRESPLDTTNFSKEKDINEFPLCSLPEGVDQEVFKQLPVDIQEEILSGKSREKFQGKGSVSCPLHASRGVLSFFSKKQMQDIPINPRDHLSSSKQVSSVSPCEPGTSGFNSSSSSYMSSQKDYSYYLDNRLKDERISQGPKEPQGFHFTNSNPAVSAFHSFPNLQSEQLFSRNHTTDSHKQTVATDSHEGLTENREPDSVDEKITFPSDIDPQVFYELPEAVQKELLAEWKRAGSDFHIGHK
Method in brief: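 Pol iota at 10 nM preincubated 15 min with compounds at room temperature; reaction started with fluorescent substrate, 50 nM final. Fluorescence read kinetically at 0 and 10 min; buffer-only wells as negative control.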
In the case of Cc1ccc(-c2nn(-c3ccccc3)cc2/C=C2\SC(=S)N(CCCCCC(=O)O)C2=O)o1, the Potency is reported as 89.1 µM (active). For Cc1cccc2cc(CN(Cc3cccs3)C(=S)NCc3ccco3)c(=O)[nH]c12, the Potency was “inactive”. With COc1ccc(CC(=O)n2nc(-c3cccnc3)nc2N)cc1 the Potency was “inactive”. In the case of COc1ccc(C2CC(O)(c3ccccc3)Oc3cc(C)cc(C)c32)cc1 (stereo not given), the Potency is reported as “inactive”. In the case of CCC(CC)C(=O)Nc1ccc(S(=O)(=O)Nc2nccs2)cc1, the Potency is reported as “inactive”. For Cc1ccccc1NC(=O)CN1C(=O)N/C(=C\c2cccn2-c2cccc(C(=O)O)c2)C1=O, the Potency was 5.62 µM (active). In the case of O=C(COC(=O)c1cccc(Br)c1)Nc1cccc2c1C(=O)c1ccccc1C2=O, the Potency is reported as “inactive”. With CN(CCOc1ccccc1)C(=O)c1cc(-c2ccco2)nc2ccccc12 the Potency was 22.4 µM (active). O=C(COc1ccccc1)Nc1ccc(N2CCN(C(=O)c3cccs3)CC2)cc1 was tested, and the Potency was “inactive”. For CCN(CC)S(=O)(=O)c1ccc2c(c1)N(CC(=O)NCc1ccccc1)C(=O)CS2, the Potency was “inactive”. For Cc1cccc(N(C(=O)Cc2cccs2)C(C(=O)NCc2ccco2)c2ccncc2)c1 (stereo not given), the Potency was “inactive”. In the case of CN(C)C(CNC(=O)c1ccc(OCc2cn3ccccc3n2)cc1)c1ccco1 (stereo not given), the Potency is reported as 22.4 µM (active). CCOC(=O)N1CCC(C(N)=O)CC1 was tested, and the Potency was “inactive”. O=C(COC(=O)c1ccccc1OCCOc1ccccc1)Nc1cccc(Br)c1 was tested, and the Potency was “inactive”. For CCOc1ccc(NC(=O)CCNC(=O)c2ccc(Br)cc2)cc1, the Potency was “inactive”. In the case of O=C(O)c1ccc(Cn2c(SCc3ccc(F)cc3)nc3ccncc32)cc1, the Potency is reported as “inactive”. With Cc1cccc(NC(=O)c2nnn(CC(=O)Nc3ccc(C(C)C)cc3)c2N)c1C the Potency was “inactive”. With Cc1ccc(C(=O)OCC(=O)N2CC(C)CC(C)C2)cc1S(=O)(=O)N1CCCCC1 (stereo not given) the Potency was “inactive”. With Cc1ccsc1C(=O)OCC(=O)NCCc1ccccc1 the Potency was “inactive”. For Cc1[nH]n(-c2ccc([N+](=O)[O-])cc2)c(=O)c1C=NCCN1CCN(C(=O)c2ccccc2F)CC1, the Potency was “inactive”. In the case of CN1CCOC1c1ccc(C2OCCN2C)cc1 (stereo not given), the Potency is reported as 20 µM (active). In the case of O=C(Cn1cc(SCc2ccccc2)c2ccccc21)N1CCCCC1, the Potency is reported as “inactive”. C=C(C)C(=O)Nc1cccc(C2=NOC3(C2)C[C@H](C(N)=O)N(C(=O)C(c2ccccc2)c2ccccc2)C3)c1 (stereo not given in full) was tested, and the Potency was 31.6 µM (active). O=C(NC1CC(=O)N(c2ccc(Cl)cc2)C1)C1CCCC1 (stereo not given) was tested, and the Potency was “inactive”. For O=C(N/N=C/c1ccco1)c1ccc(NC(=O)C2CC2)cc1, the Potency was “inactive”. With COc1ccc(N2CCN(C3CC(=O)N(c4ccc5c(c4)OCCO5)C3=O)CC2)cc1 (stereo not given) the Potency was “inactive”. CCN(C(=O)Cn1c(=O)nc(-c2ccccc2)c2cc(Cl)ccc21)c1cccc(C)c1 was tested, and the Potency was “inactive”. In the case of C/C(=N\Nc1ccccc1)c1cccs1, the Potency is reported as “inactive”. With O=C(Cn1c(=O)nc(-c2ccccc2)c2cc(Cl)ccc21)NCc1ccc(Cl)cc1 the Potency was “inactive”. In the case of CCOC(=O)CC1C(=O)NCCN1c1nc2c(C)cccn2c(=O)c1/C=C1\SC(=S)N(C(C)CC)C1=O (stereo not given), the Potency is reported as 39.8 µM (active). With CC(=O)Nc1ccc(S(=O)(=O)Nc2ccc(-c3ccc4nnc(C)n4n3)cc2)cc1 the Potency was “inactive”. For Cc1ccc(Cn2c(=O)n(Cc3nc(-c4ccccc4)no3)c(=O)c3cc4c(cc32)OCO4)cc1, the Potency was “inactive”. For CC(C)(C)C1CCC(NC(=O)c2cnn3c2NC(=C2CC2)C=C3C(F)F)CC1 (stereo not given), the Potency was “inactive”. With CC(C)(C)OC(=O)N1CCC(c2c(C(=O)NCCc3ccsc3)cnn2-c2ccc(F)cc2F)CC1 the Potency was “inactive”. For Cc1cc(C)cc(NS(=O)(=O)c2cc3c(cc2C)NC(=O)CO3)c1, the Potency was “inactive”. In the case of CC(C)(C)C(=O)OCc1nc(-c2ccc(O)c(O)c2)cs1, the Potency is reported as 31.6 µM (active). In the case of Cc1ccc(S(=O)(=O)N(CC(=O)NCc2ccco2)c2ccccc2C)cc1, the Potency is reported as “inactive”. For CCCCN(CC)CCCNC(=O)c1nn(C)c2c1CS(=O)(=O)c1ccccc1-2, the Potency was “inactive”. In the case of O=S(=O)(NCc1ccccc1)c1ccc(S(=O)(=O)N2CCCC2)cc1, the Potency is reported as “inactive”. For COc1cc2nc(Cl)nc(NC3CC3)c2cc1OC, the Potency was “inactive”. In the case of O=C(NCCc1csc(-c2ccc(C(F)(F)F)cc2)n1)C(=O)Nc1ccc(F)c(Cl)c1, the Potency is reported as “inactive”. With O=C(CSc1nc(=O)n(Cc2cccnc2)c2c1CCC2)Nc1ccc(F)cc1F the Potency was “inactive”. With COc1cc(CNCCSc2nnnn2C)ccc1OCc1c(F)cccc1Cl the Potency was “inactive”. COc1ccc(C2Sc3ccccc3NC3=C2C(=O)c2ccccc23)c(OC)c1OC (stereo not given) was tested, and the Potency was “inactive”. CCCC(=O)n1nc(-c2ccccc2)nc1N was tested, and the Potency was 79.4 µM (active). In the case of COC(=O)C1=C(c2ccccc2)c2ccccc2S(=O)(=O)N1CC(=O)Nc1ccccc1C(F)(F)F, the Potency is reported as “inactive”. COc1ccc(NC(=O)c2ccco2)cc1NC(=O)c1ccc(C#N)cc1F was tested, and the Potency was “inactive”. In the case of CCCN1CCC(=O)N(C(CSc2ccc(OC)cc2)Cc2ccccc2)CC1 (stereo not given), the Potency is reported as “inactive”. C=CC1=C(C(=O)O)N2C(=O)[C@@H](NC(=O)/C(=N\OCC(=O)O)c3csc(N)n3)[C@H]2SC1 was tested, and the Potency was 50.1 µM (active). In the case of CC1CCCN(c2nc3c(S(=O)(=O)c4ccc(C(C)C)cc4)nnn3c3ccsc23)C1 (stereo not given), the Potency is reported as “inactive”. O=C(CCl)Nc1ccc(Sc2ccc(NC(=O)CCl)cc2)cc1 was tested, and the Potency was 39.8 µM (active). In the case of O=C(Nc1ccc([N+](=O)[O-])cc1)c1cnn2c1NC(=C1CC1)C=C2C(F)F, the Potency is reported as “inactive”. In the case of COCCCNC(=O)Cn1cc(/C=C(\C#N)C(=O)N2CCN(c3ccccc3)CC2)c2ccccc21, the Potency is reported as “inactive”. For CC1=NN(c2ccc(Cl)c(C(=O)O)c2)C(=O)/C1=C/c1ccc(-c2ccccc2[N+](=O)[O-])o1, the Potency was 1.41 µM (active). In the case of CCCN1C(=O)C(NS(=O)(=O)c2ccc(N)cc2)(C(F)(F)F)C(C(=O)OC)=C1C (stereo not given), the Potency is reported as “inactive”. In the case of CCc1cc2c(-c3ccccc3)cc(=O)oc2c2c1OCN(Cc1ccc(C)cc1)C2, the Potency is reported as “inactive”. For CC(=O)c1cc(NC(=O)c2ccccc2)c(=O)oc1/C=C/N(C)C, the Potency was “inactive”. For CC(=O)Oc1cccc(N2C(=O)CC(Nc3ccc(N4CCOCC4)cc3)C2=O)c1 (stereo not given), the Potency was 20 µM (active). With COC(=O)COc1ccc2c(c1C)O/C(=C\c1ccco1)C2=O the Potency was 89.1 µM (active). In the case of CCOc1ccc(CNCCSc2nnnn2C)cc1, the Potency is reported as “inactive”. With CCCCCC(=O)Nc1ccc(S(=O)(=O)Nc2ccc(Cl)nn2)cc1 the Potency was “inactive”. With CC(=O)N1c2ccccc2N(Cc2ccc([N+](=O)[O-])cc2)C(=O)C1(C)C the Potency was “inactive”. In the case of Cc1ccc(Cl)cc1N1CCN(C(=O)c2cccn3c(=O)c4cc(Cl)ccc4nc23)CC1, the Potency is reported as “inactive”. CC(=O)Nc1ccc(S(=O)(=O)NC2(C(F)(F)F)C(=O)Nc3c2c(=O)[nH]c(=O)n3Cc2ccccc2)cc1 (stereo not given) was tested, and the Potency was “inactive”. In the case of Cc1nc2nc(SCC(=O)NCc3ccco3)nn2c(C)c1Cc1ccccc1, the Potency is reported as 50.1 µM (active). For O=C(NC1CC(=O)N(c2ccccc2)C1)c1ccco1 (stereo not given), the Potency was “inactive”. In the case of CCC(C)N(c1ccc(/C=C/c2ccnc3ccccc23)cc1)C(C)CC (stereo not given), the Potency is reported as “inactive”. In the case of CC1CCCN(S(=O)(=O)c2ccc3[nH]c(=O)cc(C(=O)NCCc4ccc(Cl)cc4)c3c2)C1 (stereo not given), the Potency is reported as “inactive”. O=C(COC(=O)/C=C/c1ccc(Br)o1)Nc1cccc(S(=O)(=O)N2CCOCC2)c1 was tested, and the Potency was 20 µM (active). With COc1cc(OC)cc(-c2nc3nc(C)c(CCC(=O)Nc4ccc(C)cc4)c(C)n3n2)c1 the Potency was “inactive”. Cc1ccc(-c2onc(C)c2C)cc1S(=O)(=O)Nc1ccccn1 was tested, and the Potency was “inactive”. In the case of CCOc1ccc(OCC)c(Nc2nc3ccccc3n3nnnc23)c1, the Potency is reported as “inactive”. In the case of COC(=O)c1ccccc1NC(=O)Cn1c(=O)cc(C)c2c(C)nn(-c3cccc(Cl)c3C)c21, the Potency is reported as “inactive”. With CC1(C)CC(=O)C/C(=N\NC(=O)c2cccs2)C1 the Potency was “inactive”. With COc1ccc(-c2nc(S(=O)(=O)c3ccccc3)c(N3CCCCC3)o2)cc1 the Potency was “inactive”. For COc1ccc(C)cc1NC(=O)C(=O)NCCc1sc(-c2cccc(C)c2)nc1C, the Potency was “inactive”. CC(=O)N1CCCc2cc(S(=O)(=O)N3CCC(C(=O)NCc4ccc(F)cc4)CC3)ccc21 was tested, and the Potency was “inactive”. S=c1[nH]nc(-c2cc(-c3ccccc3)n[nH]2)n1/N=C/c1c2ccccc2cc2ccccc12 was tested, and the Potency was 20 µM (active). With O=C(NCc1ccccc1)c1cccc(NC(=O)N2CCSc3ncccc32)c1 the Potency was “inactive”. In the case of C[N+]1(CC(=O)c2cccs2)CCOCC1, the Potency is reported as “inactive”. CN(Cc1ccccc1)S(=O)(=O)c1nnc(NC(=O)c2ccccc2F)s1 was tested, and the Potency was “inactive”. In the case of CC1(C)CCc2cc(S(=O)(=O)N3CCN(c4nc(-c5cccs5)nc5ccccc45)CC3)ccc2O1, the Potency is reported as “inactive”. In the case of CCc1cccc(-n2nnc(-c3nsc(NC(=O)c4ccc(C)cc4)n3)c2C)c1, the Potency is reported as “inactive”. For COc1cc(OC)c(OC)cc1/C=C1\C=Cc2ccccc21, the Potency was “inactive”. O=C(Nc1ccccc1Cl)N1CCC(CN2CCCC2)CC1 was tested, and the Potency was “inactive”. For Cc1c(Cl)cccc1NC(=O)N1CCN(C(=O)c2nsc3ccccc23)CC1, the Potency was “inactive”. With COc1ccc(S(=O)(=O)N(CC(=O)NCc2ccco2)c2ccc(F)cc2)cc1 the Potency was “inactive”. For CSc1ccc(CCNC(=O)c2cnn(-c3ccccc3)c2-n2cccc2)cc1, the Potency was “inactive”. In the case of COc1cc(/C=C/C(=O)OCC(=O)NC(=O)NCc2ccccc2)ccc1OCC#N, the Potency is reported as “inactive”. In the case of O=c1ccc2c(-c3ccccc3S(=O)(=O)O)c3ccc(O)c(O)c3oc-2c1O, the Potency is reported as 1.12 µM (active). CN(C)c1ccc(C=Nc2ccc(/C=C/c3ccnc4ccccc34)cc2)cc1 was tested, and the Potency was “inactive”. For CN=C1SC(C(=O)O)CC(=O)N1C (stereo not given), the Potency was 89.1 µM (active). With N#Cc1c(N2CCCCC2)nc(N)c2c(N)nc(SCC(=O)O)cc12 the Potency was 7.08 µM (active). With CCOc1cc2[nH]c(=O)n(Cc3ccc(C(=O)NCCN(CC)CC)cc3)c(=O)c2cc1OCC the Potency was “inactive”. Cc1ccc(/C=C(\C#N)C(=O)Nc2cc(C)ccc2C)cc1 was tested, and the Potency was “inactive”. With O=C(O)C1CCN(c2ccc([N+](=O)[O-])cc2[N+](=O)[O-])CC1 the Potency was 20 µM (active). With O=C(Cc1cccs1)Nc1ccc([N+](=O)[O-])cc1 the Potency was “inactive”. CCc1cccc(C)c1Nc1c(-c2ccc(N(C)C)cc2)nc2ncccn12 was tested, and the Potency was “inactive”. O=C(Nc1ccc(-c2ccc3nncn3n2)cc1)C1CCCCC1 was tested, and the Potency was “inactive”. COc1ccc(-c2nc(=N)sn2-c2ccccc2)cc1 was tested, and the Potency was “inactive”.
Potency is the fitted concentration of half-maximal effect.
